Screening data as filed in PubChem.
Hits are enriched below; roughly 3.5% of the tested compounds scored in any of these assays.
Hsp90 Hop PPI – changes Hsp90-Hop TPR2A binding signal, up or down; Potency, µM (titrated, usually from 57 µM), for the others: at the highest dose activity change, negative = inhibition; AID 595; AlphaScreen TPR2A-His6 binding biotin-Hsp90 C-terminal peptide; actives 0.44% (n = 71,000); active means well fitted curve in either direction with a large enough effect; inconclusive means small, poorly fitted or top-dose-only effect, or another doubt; further: on the % scale 0 is the no-effect control and ±100 the full control effect
IkB signaling – IkB pathway inhibition in ABC-DLBCL cells; ABC-DLBCL IkBa-CBG/CBR dual luciferase ratio, 4 h; response scale: scaled: untreated 0%, proteasome inhibitor 100%; Potency, µM (top dose mostly 57.1 µM), without a hit: at the top dose IkBa stabilization activation; actives 0.04% (n = 110,000); AID 445; active means well fitted curve in the direction sought with a large enough effect in the signal ratio, not every such curve was filed as active; inconclusive means small, poorly fitted or top-dose-only effect, or a change in a side signal; the % refers to the signal ratio;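 further: the direction sought is a rising ratio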
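Luminescence ratio of IκBα-fused green versus native red beetle luciferase in OCI-Ly3 cells, 4 h post-doxycycline with compound; red signal alone, scaled from basal (0%) to zero light (-100%), flagged nonspecific or cytotoxic effects.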
TSHR agonist – TSH receptor (human) agonism | P16473 | HEK293-CNG-TSHR cells (CNG channel as cAMP sensor), membrane potential dye, cAMP | Potency, µM (highest dose often 57.1 µM), inactives show top-dose activation, most hits filed as activators | actives 0.48% (n = 73,000) | AID 926; active means well fitted activation curve with a large enough effect in the main read-out, with a control signal flat, not every such curve was filed as active; inconclusive means small, poorly fitted or top-dose-only effect, or a change in a side signal; inactive means no such curve, though single readings can be large or run the other way; % of control where 0% means no effect;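 further: the control signal comes from parental cells without the receptor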
Target sequence (P16473 whole entry, looked up): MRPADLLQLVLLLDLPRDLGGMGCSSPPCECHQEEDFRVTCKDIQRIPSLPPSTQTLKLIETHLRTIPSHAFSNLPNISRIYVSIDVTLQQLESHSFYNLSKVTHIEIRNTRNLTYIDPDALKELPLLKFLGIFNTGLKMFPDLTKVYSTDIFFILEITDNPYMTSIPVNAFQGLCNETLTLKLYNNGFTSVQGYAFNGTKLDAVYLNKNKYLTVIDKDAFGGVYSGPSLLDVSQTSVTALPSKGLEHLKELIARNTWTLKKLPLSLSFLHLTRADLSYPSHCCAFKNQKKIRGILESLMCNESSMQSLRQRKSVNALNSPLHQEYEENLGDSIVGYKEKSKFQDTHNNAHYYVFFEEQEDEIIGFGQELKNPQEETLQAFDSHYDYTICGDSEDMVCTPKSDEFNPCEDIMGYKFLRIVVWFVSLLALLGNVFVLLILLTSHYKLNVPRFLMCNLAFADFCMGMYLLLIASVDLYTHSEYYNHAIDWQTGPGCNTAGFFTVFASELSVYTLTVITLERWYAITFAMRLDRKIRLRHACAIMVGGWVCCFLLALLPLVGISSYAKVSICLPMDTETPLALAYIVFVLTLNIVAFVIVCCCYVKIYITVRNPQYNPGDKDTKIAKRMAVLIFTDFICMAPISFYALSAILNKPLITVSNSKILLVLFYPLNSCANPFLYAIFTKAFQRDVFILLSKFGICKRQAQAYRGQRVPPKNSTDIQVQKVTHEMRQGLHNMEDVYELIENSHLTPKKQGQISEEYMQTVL
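HEK 293 cells stably expressing TSHR and a cAMP-gated CNG channel; parental CNG-only cells as counterscreen. Cells preloaded 60 min with membrane potential dye plus 100 uM RO 20-1724, then compound 30 min; fluorescence read at 590 nm.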
HEK293 cAMP cs – counter-screen for TSHR agonists: cAMP increase in parental HEK293. parental HEK293 CNG cAMP sensor, membrane potential fluorescence. Potency, µM (series often up to 57.1 µM), inactives show top-dose activation, usual class: activators. actives 2.5% (n = 73,000). AID 938; active means well fitted activation curve with a large enough effect; inconclusive means small, poorly fitted or top-dose-only effect; inactive means no such curve, though single readings can be large or run the other way; further: % of control where 0% means no effect; nearly all actives have a fitted effect of over 55% in size
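Parental HEK 293 cells stably expressing a modified CNG channel (no TSHR) report cAMP rise as membrane depolarization. Membrane potential dye with 100 uM RO 20-1724 was loaded for 60 min at room temperature, then compound added for 30 min; fluorescence read at 590 nm.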
CRE-bla Fsk – CRE-bla signaling modulation under forskolin stimulation. CHO CRE-bla reporter (cAMP response element driving beta-lactamase), forskolin EC10, beta-lactamase ratio. Potency, µM (highest dose often 38.2 µM), inactives show top-dose activity change, negative = inhibition, hits mostly activators. actives 2.5% (n = 71,000). AID 662; active means well fitted activation curve with a large enough effect in the signal ratio, with a control signal flat, not every such curve was filed as active; inconclusive means small, poorly fitted or top-dose-only effect, or effect the other way, or a change in a side signal; the % refers to the signal ratio; further: % of control where 0% means no effect
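qHTS titration format; CRE-bla CHO reporter; stimulus EC10 NKH 477, a water-soluble forskolin. Read: CCF4 460/530 nm ratio. Potency expressed as AC50 for activators or inhibitors.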
* = called active by the depositor; ? = inconclusive; nt = not tested or not shown; ! = a repeat was not active; [ ] = another dose, or the depositor's remark. Potency means the concentration at half of the fitted maximal effect.

SMILES	Hsp90 Hop PPI	IkB signaling	TSHR agonist	HEK293 cAMP cs	CRE-bla Fsk
Cc1nn(Cc2ccccc2)c2sc(C(=O)N3CCN(Cc4ccc5c(c4)OCO5)CC3)cc12	-8.7%	?	17.0%	-4.5%	-11.3%
CC(=O)NCCSC(=O)c1ccc(F)cc1	-0.5%	8.5%	?	3.16µM*	-14.9%
N#Cc1c(SCC(N)=O)nc(-c2ccccc2)c2c1CCCC2	-1.5%	?	?	20µM*	?
C[C@@H]1CC2(OC3C[C@@]4(C)C5=CC[C@H]6C(C)(C)C(O[C@@H]7OC[C@@H](O)[C@H](O)[C@H]7O)CC[C@@]67C[C@@]57CC[C@]4(C)C31)OC(O)C1(C)OC21 (stereo partly drawn)	0.5%	-1.3%	?	-27.0%	-11.1%
COc1ccc(CNC(=O)c2cnc(N3CCCC3)nc2C)c(OC)c1	nt	-1.7%	nt	nt	nt
COC(=O)c1ccccc1NC(=O)c1cnn2c(C(F)F)cc(C3CC3)nc12	4.4%	-1.2%	?	15.8µM*	3.16µM*
Cc1cc(SCC#N)n2nc(C)c(-c3ccccc3)c2n1	-7.8%	5.3%	-3.8%	-3.3%	2.51µM*
COC(=O)CNc1nc(C2CC2)nc2c1nnn2Cc1ccccc1Cl	?	0.3%	12.0%	28.5%	15.6%
O=C(NCc1ccco1)C1CCCN(S(=O)(=O)c2ccc(-n3cnnn3)cc2)C1 (stereo not drawn)	-5.0%	0.0%	?	20µM*	-4.8%
Cc1ccccc1-c1nc(CS(=O)(=O)CC(=O)NCCCc2ccccc2)c(C)o1	nt	2.4%	nt	nt	nt
Cc1ccc2c3c(c(SCC(=O)Nc4nonc4C)nc2c1)CCCC3	0.5%	-0.3%	?	7.94µM*	-0.6%
COC(=O)NC(/C(C(=O)OC)=C(\C)NCc1ccccc1)c1ccccc1 (stereo not drawn)	nt	nt	3.3%[11.4 µM]	3.5%[11.4 µM]	nt
COc1ccc(CNc2cc(-c3ccccc3C)ncn2)c(OC)c1	7.4%	3.3%[11.4 µM]	?	15.8µM*	?
CC(=O)OC[C@@H]1O[C@@H](O/N=C2/C[C@@H](O)[C@@H](O)[C@@H]3[C@H]4C(=O)N(c5ccc(F)cc5F)C(=O)[C@@H]4CC[C@@H]23)[C@H](OC(C)=O)[C@H](OC(C)=O)[C@@H]1OC(C)=O	nt	nt	nt	-0.9%[11.4 µM]	nt
COc1ccc(-c2noc(CN(C(=O)c3ccc(OC(C)=O)cc3)C(C)C)n2)cc1OC	-2.1%	-1.5%	25.1µM*	0.9%	?
Cc1cccc(-n2ncc3c(NCCCn4ccnc4)ncnc32)c1	-10.3%	-2.9%	?	?	12.5%
Nc1nonc1-c1noc(N2CCCCC2)n1	-0.5%	-0.2%	?	10µM*	-21.1%
Cc1cc(C)nc(-n2nc(C)cc2NC(=O)CN2CCc3ccccc3C2)n1	-4.2%	0.7%	?	25.1µM*	?
CCn1cnc2sc(C(=O)N(Cc3ccc(N(C)C)cc3)Cc3ccco3)c(C)c2c1=O	?	?	nt	4.3%	12.6µM*
CCOc1ccc(NC(=O)Cc2csc(COc3cccc(C)c3)n2)cc1	nt	0.7%	nt	nt	nt
CC(=O)[C@@]1(O)CC[C@@H]2[C@@H]3CCC4=CC(=O)CC[C@@]4(C)[C@H]3CC[C@]21C	-0.1%	?	-13.7%	1.1%	2.6%
Cc1cccc(NC(=O)Cn2c(=O)nc(-c3ccccc3)c3ccccc32)c1C	nt	1.4%	nt	nt	nt
Cn1c(C(=O)N2CCN(C(=O)c3ccco3)CC2)cc2c(=O)n3ccccc3nc21	1.5%	-2.2%	22.8%	-3.5%	12.6µM*
COC(=O)[C@](C)(N)Cc1ccc(O)cc1	-6.4%	-3.5%	?	?	-0.2%
O=C(c1ccccc1C(=O)N1CCN(c2ccccc2F)CC1)N1CCN(c2ccccc2F)CC1	-4.8%	?	?	15.8µM*	?
SMILES	Hsp90 Hop PPI	IkB signaling	TSHR agonist	HEK293 cAMP cs	CRE-bla Fsk
Cc1nc(SCC(=O)NCc2ccco2)c2c3c(sc2n1)CCCC3	-3.8%	0.6%	?	12.6µM*	?
COc1cc(CN(C(=O)c2ccco2)c2ccc(C)cc2)ccc1O	-2.0%	-0.4%	19.7%	23.0%	1.4%
CCCOc1ccc(C2C(C(=O)OC)=CN(CCOC)C=C2C(=O)OC)cc1	29.1%	-0.9%	?	25.1µM*	?
CCc1cc2cc(C(=O)N3CCN(Cc4ccccc4)CC3)sc2s1	2.5%	?	?	31.6µM*	?
O=C(Nc1ccc(CN2CCOCC2)cc1)c1ccc(-c2ccc(Br)cc2)o1	-12.6%	?	?	25.1µM*	-11.0%
CC(=O)NCC(=O)N[C@H](CCC(=O)O)C(=O)O	3.1%	0.6%	-0.8%	2.7%	9.6%
CCCCn1c(NC(=O)CC)c(C#N)c2nc3ccccc3nc21	8.5%	?	?	25.1µM*	?
COC(=O)[C@@]1(Cc2ccc(OC)cc2)[C@H]2c3cc(C(=O)N4CCCC4)n(CCn4cc([N+](=O)[O-])nc4C)c3C[C@H]2CN1C(=O)c1ccccc1	-5.2%	nt	0.6%	-0.4%	?
Nc1nc(Sc2ccc([N+](=O)[O-])c3nonc23)c2[nH]cnc2n1	-5.0%[11 µM]	3.98µM*	-5.0%[11.4 µM]	6.9%[11.4 µM]	-8.4%[7.6 µM]
COc1ccc(-c2noc(C3CCCN(C(=O)CCc4ccccc4)C3)n2)cc1 (stereo not drawn)	17.5%	?	?	25.1µM*	-0.9%
COc1ccc(-n2c(=O)c(C)nc3cnc(Oc4cccc(Cl)c4)nc32)cc1	-3.8%	0.0%[11.4 µM]	?	15.8µM*	?
CC(=O)Oc1cc(C(F)(F)F)ccc1C(=O)O	4.9%[26 µM]	0.5%[25.6 µM]	-15.0%[25.6 µM]	26.5%[25.6 µM]	1.1%[17.1 µM]
Cc1ccc(-n2c3c(cc(C(=O)NCc4ccco4)c2=O)C(=O)CC(C)(C)C3)cc1	?	?	3.98µM*	21.1%[11.4 µM]	?
CCOCC(=O)Nc1c(C(=O)Nc2ccccc2OC)oc2ccccc12	-1.5%	2.5%	?	25.1µM*	12.5%
COc1cc(NS(=O)(=O)c2cc(Br)cc3c2N(C(C)=O)C(C)C3)cc(OC)c1 (stereo not drawn)	nt	-2.3%	nt	nt	nt
Cc1ccc(C)c(-n2c(SCC(=O)Nc3nnc(C)s3)nnc2-c2ccoc2C)c1	-9.4%	?	?	2.51µM*	0.1%
Cc1cc(=O)n(Cc2ccc(F)cc2Cl)c2c1c(C)nn2C	nt	-0.9%	nt	nt	nt
Cc1nc(NCc2ccco2)c2oc3ccccc3c2n1	-2.9%	-2.9%	21.6%	22.4%	7.94µM*
CCN(CC)c1ccc2c(c1)oc(=O)c1c(Cl)cc(=O)oc12	3.8%	?	-4.5%	-4.6%	?
Clc1c(CSc2nc3ccccc3o2)nc2ccccn12	2.6%	?	?	?	?
COCCNc1nc(C)nc2c1nc(-c1ccccc1)n2CCN1CCCC1	-0.1%	nt	3.3%	14.6%	18.2%
N#CCCn1c(=O)cnc2cnc(Oc3cccc(Cl)c3)nc21	-0.2%	0.1%[11.4 µM]	-13.2%	10.8%	3.4%
CCn1nnc(-c2ccccc2NC(=O)c2cc(OC)c(OC)c(OC)c2)n1	11.9%	-3.0%	?	?	2.51µM*
C/C(N)=C(/C#N)C(=O)CSc1nnc(SCc2ccc(Cl)cc2)s1	3.2%	?	?	31.6µM*	-1.3%
